Measured values: publication PMC7862700, “An all-to-all approach to the identification of sequence-specific readers for epigenetic DNA modifications on cytosine”

Columns and labels:
Test in all cases: DAPPL (digital affinity profiling via proximity ligation, sequencing); 10 mM Tris-HCl pH 7.5, 50 mM NaCl, 1 mM DTT, 4% glycerol, room temperature, 30 min; GST-TFs on glutathione beads, 16-mer random dsDNA library, 0.1% formaldehyde crosslink after washing; high values mean tight binding
FLI1 = biological target: T1, FLI1 (Homo sapiens, UniProt Q01543 1-452); settings: protein: recombinant; tags: N-terminal GST; dsDNA, one strand shown
T1 sequence: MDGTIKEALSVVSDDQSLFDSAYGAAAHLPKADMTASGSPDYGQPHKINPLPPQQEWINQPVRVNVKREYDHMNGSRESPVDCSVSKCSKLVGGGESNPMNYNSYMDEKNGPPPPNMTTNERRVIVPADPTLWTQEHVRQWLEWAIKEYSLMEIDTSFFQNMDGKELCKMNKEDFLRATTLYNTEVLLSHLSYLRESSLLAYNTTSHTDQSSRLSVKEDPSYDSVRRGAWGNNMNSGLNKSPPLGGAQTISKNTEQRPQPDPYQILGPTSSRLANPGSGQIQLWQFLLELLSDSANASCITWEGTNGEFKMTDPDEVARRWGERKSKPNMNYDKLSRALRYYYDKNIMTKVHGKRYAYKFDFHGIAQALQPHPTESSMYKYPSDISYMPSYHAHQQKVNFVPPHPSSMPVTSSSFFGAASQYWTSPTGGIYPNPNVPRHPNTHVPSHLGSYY
Summary of the method: (§1)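 In yeast, human transcription factors were expressed with a GST fusion, then pulled down on glutathione beads and given DNA barcodes. Pooled with a tag-only sample, they were exposed to 200 nmole of a 16-mer random double-stranded DNA library (Tris/NaCl/DTT/glycerol buffer, room temperature, 30 min), washed, crosslinked with 0.1% formaldehyde, proximity-ligated using BsaI/T4 ligase for 1 h at 37 °C, PCR-amplified and read on an Illumina NextSeq500. Each hexamer's frequency of reads for a factor, divided by the matching frequency for the tag-only sample, gives the binding signal.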

ELK1 = biological target: T2, ELK1 (Homo sapiens, UniProt P19419 1-428); settings: protein: recombinant; tags: N-terminal GST; dsDNA, one strand shown
T2 sequence: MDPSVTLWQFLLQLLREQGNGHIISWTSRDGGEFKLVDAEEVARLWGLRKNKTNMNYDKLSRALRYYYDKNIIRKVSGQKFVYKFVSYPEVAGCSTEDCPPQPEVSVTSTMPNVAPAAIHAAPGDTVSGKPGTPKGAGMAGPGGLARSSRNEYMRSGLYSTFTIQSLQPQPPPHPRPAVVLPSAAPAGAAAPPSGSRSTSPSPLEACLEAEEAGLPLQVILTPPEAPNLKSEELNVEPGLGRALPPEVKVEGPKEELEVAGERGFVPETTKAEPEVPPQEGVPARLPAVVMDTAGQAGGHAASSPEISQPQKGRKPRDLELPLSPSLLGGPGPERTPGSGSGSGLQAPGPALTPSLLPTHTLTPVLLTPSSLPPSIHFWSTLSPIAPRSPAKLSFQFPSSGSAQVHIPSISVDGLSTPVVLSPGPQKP
Summary of the method: as §1

GABPA = biological target: T3, GABPA (Homo sapiens, UniProt Q06546 1-454); settings: protein: recombinant; tags: N-terminal GST; dsDNA, one strand shown
T3 sequence: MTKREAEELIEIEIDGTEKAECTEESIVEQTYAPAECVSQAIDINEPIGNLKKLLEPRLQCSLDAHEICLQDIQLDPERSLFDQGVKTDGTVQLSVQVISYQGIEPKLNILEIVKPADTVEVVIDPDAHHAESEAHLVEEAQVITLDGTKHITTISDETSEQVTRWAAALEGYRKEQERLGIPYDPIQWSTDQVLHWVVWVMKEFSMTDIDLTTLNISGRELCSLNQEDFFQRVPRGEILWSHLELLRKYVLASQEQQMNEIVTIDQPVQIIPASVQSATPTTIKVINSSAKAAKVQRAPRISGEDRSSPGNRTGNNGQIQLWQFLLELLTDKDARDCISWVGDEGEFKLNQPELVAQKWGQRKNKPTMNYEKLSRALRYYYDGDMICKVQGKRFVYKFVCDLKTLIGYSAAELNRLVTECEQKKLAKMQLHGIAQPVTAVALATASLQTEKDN
Summary of the method: as §1

ERG = biological target: T4, ERG (Homo sapiens, UniProt P11308 1-479); settings: protein: recombinant; tags: N-terminal GST; dsDNA, one strand shown
T4 sequence: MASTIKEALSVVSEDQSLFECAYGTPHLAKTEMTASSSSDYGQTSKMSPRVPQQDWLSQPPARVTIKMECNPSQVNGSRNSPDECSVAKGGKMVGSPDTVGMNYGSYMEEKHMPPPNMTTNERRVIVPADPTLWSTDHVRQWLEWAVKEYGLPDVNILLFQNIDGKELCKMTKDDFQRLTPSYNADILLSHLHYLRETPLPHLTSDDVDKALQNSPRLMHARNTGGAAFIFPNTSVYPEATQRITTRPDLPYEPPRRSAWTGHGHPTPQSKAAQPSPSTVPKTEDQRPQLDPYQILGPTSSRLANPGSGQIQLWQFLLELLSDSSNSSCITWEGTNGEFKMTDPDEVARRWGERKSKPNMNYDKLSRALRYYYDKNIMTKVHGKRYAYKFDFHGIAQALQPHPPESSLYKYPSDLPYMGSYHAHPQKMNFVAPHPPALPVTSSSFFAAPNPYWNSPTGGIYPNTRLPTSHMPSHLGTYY
Summary of the method: as §1

ELF1 = ELF1 (Homo sapiens, UniProt P32519 1-619); settings: protein: recombinant; tags: N-terminal GST; dsDNA, one strand shown
Summary of the method: as §1

EHF = biological target: T5, EHF (Homo sapiens, UniProt Q9NZC4 1-300); settings: protein: recombinant; tags: N-terminal GST; dsDNA, one strand shown
T5 sequence: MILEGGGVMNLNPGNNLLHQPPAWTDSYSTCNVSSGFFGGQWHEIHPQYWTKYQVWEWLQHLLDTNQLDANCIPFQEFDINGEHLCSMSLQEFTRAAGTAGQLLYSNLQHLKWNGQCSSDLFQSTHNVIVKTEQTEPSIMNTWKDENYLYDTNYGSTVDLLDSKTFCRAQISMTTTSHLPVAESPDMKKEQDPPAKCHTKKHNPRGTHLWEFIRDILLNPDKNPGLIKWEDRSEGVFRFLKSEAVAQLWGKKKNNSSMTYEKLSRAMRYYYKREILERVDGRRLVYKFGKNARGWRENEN
Summary of the method: as §1

SPI1 = SPI1 (Homo sapiens, UniProt P17947 1-270); settings: protein: recombinant; tags: N-terminal GST; dsDNA, one strand shown
Summary of the method: as §1

SPIB = SPIB (Homo sapiens, UniProt Q01892 1-262); settings: protein: recombinant; tags: N-terminal GST; dsDNA, one strand shown
Summary of the method: as §1

ELK3 = biological target: T6, ELK3 (Homo sapiens, UniProt P41970 1-407); settings: protein: recombinant; tags: N-terminal GST; dsDNA, one strand shown
T6 sequence: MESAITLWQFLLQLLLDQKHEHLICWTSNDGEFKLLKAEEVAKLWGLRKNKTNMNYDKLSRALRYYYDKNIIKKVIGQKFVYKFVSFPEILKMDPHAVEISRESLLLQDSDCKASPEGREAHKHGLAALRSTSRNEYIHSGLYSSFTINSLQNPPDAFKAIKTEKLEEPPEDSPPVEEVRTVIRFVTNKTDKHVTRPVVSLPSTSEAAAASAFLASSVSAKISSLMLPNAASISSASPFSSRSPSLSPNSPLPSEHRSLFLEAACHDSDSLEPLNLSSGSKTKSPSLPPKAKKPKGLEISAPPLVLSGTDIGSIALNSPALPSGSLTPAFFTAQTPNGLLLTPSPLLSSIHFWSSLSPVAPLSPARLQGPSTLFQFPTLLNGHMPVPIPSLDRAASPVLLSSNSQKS
Summary of the method: as §1

FEV = biological target: T7, FEV (Homo sapiens, UniProt Q99581 1-238); settings: protein: recombinant; tags: N-terminal GST; dsDNA, one strand shown
T7 sequence: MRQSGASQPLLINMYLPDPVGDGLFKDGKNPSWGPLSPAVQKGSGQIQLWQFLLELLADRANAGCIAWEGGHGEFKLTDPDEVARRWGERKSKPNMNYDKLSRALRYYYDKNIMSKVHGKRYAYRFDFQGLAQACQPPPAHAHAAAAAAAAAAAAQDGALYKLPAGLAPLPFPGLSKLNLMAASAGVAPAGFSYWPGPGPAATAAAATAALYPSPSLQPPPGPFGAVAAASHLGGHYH
Summary of the method: as §1

ETV5 = ETV5 (Homo sapiens, UniProt P41161 1-510); settings: protein: recombinant; tags: N-terminal GST; dsDNA, one strand shown
Summary of the method: as §1

HSF1 = HSF1 (Homo sapiens, UniProt Q00613 1-529); settings: protein: recombinant; tags: N-terminal GST; chain copies: 3; dsDNA, one strand shown
Summary of the method: as §1

SPIC = biological target: T8, SPIC (Homo sapiens, UniProt Q8N5J4 1-248); settings: protein: recombinant; tags: N-terminal GST; dsDNA, one strand shown
T8 sequence: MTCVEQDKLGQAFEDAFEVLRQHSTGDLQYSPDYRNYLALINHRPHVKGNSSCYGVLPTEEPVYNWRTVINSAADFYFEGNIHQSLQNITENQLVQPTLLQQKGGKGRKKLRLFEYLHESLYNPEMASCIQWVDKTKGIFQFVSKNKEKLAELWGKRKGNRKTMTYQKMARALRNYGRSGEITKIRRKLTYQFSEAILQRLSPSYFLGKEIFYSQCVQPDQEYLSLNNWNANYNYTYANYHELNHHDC
Summary of the method: as §1

ELF4 = ELF4 (Homo sapiens, UniProt Q99607 1-663); settings: protein: recombinant; tags: N-terminal GST; dsDNA, one strand shown
Summary of the method: as §1

ELK4 = biological target: T9, ELK4 (Homo sapiens, UniProt P28324-2 1-405); settings: protein: recombinant; tags: N-terminal GST; dsDNA, one strand shown
T9 sequence: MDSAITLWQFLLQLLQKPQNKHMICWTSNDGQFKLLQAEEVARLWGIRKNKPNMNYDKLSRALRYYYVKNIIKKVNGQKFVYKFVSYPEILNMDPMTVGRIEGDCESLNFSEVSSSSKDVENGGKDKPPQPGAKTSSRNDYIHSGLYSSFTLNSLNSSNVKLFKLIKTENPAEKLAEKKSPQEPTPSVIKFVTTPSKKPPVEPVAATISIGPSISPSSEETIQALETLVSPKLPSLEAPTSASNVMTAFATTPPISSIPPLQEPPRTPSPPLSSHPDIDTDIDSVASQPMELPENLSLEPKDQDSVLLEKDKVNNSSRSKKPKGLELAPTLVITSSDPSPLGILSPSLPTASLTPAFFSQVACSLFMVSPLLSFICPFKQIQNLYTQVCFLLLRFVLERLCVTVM
Summary of the method: as §1

ETV2 = biological target: T10, ETV2 (Homo sapiens, UniProt O00321 1-342); settings: protein: recombinant; tags: N-terminal GST; dsDNA, one strand shown
T10 sequence: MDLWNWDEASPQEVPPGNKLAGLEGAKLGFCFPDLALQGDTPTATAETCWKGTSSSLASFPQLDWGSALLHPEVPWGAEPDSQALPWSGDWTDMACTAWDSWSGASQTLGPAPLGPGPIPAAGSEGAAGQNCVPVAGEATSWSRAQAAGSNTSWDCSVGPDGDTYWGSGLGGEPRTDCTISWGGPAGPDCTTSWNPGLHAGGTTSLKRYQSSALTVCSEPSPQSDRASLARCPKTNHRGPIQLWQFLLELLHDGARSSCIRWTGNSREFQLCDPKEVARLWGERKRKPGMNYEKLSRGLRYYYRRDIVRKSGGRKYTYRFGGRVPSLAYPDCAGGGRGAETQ
Summary of the method: as §1

ELF3 = biological target: T11, ELF3 (Homo sapiens, UniProt P78545 1-371); settings: protein: recombinant; tags: N-terminal GST; dsDNA, one strand shown
T11 sequence: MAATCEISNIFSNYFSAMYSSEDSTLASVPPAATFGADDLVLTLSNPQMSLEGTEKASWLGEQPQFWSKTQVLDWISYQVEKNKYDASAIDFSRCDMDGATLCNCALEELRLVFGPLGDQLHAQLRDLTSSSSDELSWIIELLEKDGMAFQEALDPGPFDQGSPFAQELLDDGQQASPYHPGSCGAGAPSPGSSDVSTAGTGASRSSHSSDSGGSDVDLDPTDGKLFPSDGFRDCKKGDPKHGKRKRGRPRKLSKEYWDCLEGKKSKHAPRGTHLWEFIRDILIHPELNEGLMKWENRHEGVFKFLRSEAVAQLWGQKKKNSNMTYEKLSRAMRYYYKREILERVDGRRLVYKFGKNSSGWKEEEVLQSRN
Summary of the method: as §1

CRX = CRX (Homo sapiens, UniProt O43186 1-299); settings: protein: recombinant; tags: N-terminal GST; dsDNA, one strand shown
Summary of the method: as §1

ETV1 = ETV1 (Homo sapiens, UniProt P50549 1-477); settings: protein: recombinant; tags: N-terminal GST; dsDNA, one strand shown
Summary of the method: as §1

Sequence of CRX (O43186 whole entry): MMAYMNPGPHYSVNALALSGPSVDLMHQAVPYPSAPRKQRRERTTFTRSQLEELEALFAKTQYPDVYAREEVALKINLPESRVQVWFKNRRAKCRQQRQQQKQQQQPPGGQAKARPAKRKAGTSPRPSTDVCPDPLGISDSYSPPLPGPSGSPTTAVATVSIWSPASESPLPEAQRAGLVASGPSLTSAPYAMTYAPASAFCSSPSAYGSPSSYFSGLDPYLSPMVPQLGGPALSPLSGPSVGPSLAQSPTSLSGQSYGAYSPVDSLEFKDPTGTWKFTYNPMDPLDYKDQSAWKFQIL
Sequence of ELF1 (P32519 whole entry): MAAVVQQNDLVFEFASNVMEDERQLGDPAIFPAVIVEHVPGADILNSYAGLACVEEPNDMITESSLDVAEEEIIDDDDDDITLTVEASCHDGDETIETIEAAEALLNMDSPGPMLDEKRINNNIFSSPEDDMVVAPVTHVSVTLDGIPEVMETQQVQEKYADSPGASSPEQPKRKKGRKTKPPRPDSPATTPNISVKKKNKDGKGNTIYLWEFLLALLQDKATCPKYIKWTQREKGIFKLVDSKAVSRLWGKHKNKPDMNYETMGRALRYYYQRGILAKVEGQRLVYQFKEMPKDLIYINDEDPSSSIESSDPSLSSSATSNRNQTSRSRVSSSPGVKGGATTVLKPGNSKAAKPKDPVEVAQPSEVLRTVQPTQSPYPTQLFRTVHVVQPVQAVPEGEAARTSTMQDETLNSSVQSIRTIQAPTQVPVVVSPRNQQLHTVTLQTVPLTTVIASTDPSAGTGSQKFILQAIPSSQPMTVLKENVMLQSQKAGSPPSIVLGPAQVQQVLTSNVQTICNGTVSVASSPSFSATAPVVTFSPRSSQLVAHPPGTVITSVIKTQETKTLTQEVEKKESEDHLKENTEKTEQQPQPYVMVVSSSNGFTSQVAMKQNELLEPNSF
Sequence of ETV1 (P50549 whole entry): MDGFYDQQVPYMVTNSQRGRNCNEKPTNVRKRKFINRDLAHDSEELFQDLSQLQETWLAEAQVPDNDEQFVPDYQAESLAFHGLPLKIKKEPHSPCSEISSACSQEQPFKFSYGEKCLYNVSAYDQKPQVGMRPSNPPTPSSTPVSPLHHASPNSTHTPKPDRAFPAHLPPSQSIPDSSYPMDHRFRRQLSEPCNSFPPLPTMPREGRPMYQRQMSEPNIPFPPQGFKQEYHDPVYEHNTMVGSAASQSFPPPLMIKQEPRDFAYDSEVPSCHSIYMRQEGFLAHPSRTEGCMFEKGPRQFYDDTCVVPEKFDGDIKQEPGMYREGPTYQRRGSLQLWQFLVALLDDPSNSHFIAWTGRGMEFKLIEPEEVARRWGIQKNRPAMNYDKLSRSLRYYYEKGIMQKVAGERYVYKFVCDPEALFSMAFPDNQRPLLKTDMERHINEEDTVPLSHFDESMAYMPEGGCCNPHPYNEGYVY
Sequence of SPIB (Q01892 whole entry): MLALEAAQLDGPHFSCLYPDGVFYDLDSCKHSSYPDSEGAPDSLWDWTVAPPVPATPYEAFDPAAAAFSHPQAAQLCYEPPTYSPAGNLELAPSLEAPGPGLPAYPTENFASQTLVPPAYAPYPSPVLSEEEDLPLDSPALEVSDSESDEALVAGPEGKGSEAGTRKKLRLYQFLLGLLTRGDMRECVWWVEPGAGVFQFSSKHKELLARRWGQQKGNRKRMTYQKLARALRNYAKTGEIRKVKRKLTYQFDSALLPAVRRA
Sequence of HSF1 (Q00613 whole entry): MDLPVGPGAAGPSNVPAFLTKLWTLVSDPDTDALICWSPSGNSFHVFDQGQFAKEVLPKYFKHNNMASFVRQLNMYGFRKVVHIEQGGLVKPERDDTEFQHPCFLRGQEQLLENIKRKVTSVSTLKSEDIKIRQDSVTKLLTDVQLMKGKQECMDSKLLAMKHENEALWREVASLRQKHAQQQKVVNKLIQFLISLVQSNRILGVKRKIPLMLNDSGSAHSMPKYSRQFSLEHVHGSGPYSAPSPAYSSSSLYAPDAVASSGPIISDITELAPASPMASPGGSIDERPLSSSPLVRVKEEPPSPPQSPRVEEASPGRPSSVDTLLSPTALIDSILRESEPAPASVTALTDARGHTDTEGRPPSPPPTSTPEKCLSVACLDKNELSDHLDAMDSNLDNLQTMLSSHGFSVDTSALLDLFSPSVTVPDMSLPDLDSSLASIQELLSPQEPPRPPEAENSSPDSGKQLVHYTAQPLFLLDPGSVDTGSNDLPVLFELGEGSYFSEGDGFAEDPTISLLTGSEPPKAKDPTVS
Sequence of ELF4 (Q99607 whole entry): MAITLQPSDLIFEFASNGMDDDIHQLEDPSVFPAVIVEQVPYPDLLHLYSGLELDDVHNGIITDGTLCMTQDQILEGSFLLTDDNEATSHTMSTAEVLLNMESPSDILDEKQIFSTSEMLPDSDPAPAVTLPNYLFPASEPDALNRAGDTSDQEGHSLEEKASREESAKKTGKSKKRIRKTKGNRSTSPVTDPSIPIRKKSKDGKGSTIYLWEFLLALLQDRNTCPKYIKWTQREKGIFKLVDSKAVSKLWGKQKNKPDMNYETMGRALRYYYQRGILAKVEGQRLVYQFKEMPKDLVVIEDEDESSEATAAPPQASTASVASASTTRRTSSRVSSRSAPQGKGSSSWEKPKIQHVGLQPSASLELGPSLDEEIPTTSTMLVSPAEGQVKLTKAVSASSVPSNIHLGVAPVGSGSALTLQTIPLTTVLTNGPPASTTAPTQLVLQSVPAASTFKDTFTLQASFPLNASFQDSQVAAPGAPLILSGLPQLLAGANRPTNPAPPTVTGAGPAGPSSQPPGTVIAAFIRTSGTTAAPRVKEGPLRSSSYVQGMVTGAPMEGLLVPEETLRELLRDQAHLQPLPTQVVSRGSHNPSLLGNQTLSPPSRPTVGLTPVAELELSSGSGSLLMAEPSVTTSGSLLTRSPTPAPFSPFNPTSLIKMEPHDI
Sequence of ETV5 (P41161 whole entry): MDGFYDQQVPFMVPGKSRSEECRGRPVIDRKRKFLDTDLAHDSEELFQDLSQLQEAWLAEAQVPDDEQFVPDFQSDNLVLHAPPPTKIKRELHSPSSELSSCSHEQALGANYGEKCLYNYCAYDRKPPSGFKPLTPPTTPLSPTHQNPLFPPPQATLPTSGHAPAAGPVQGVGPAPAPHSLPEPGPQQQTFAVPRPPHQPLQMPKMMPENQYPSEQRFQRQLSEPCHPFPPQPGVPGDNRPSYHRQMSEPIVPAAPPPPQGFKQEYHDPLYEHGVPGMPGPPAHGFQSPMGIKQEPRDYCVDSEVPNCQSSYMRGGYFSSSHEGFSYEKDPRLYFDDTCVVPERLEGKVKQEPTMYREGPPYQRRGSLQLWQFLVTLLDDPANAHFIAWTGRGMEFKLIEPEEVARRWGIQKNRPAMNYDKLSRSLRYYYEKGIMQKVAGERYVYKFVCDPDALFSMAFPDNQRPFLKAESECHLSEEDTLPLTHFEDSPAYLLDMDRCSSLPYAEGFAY

For TTGTAA, the binding signal (FLI1) was 1.32 fold enrichment (6-mer frequency, TF over GST control), the binding signal (ELK1) was 1.3 fold enrichment (6-mer frequency, TF over GST control) and the binding signal (GABPA) was 1.24 fold enrichment (6-mer frequency, TF over GST control). For the same sequence, the binding signal (ERG) was 1.27 fold enrichment (6-mer frequency, TF over GST control), the binding signal (ELF1) was 1.34 fold enrichment (6-mer frequency, TF over GST control) and the binding signal (EHF) was 1.34 fold enrichment (6-mer frequency, TF over GST control). For the same sequence, the binding signal (SPI1) was 1.3 fold enrichment (6-mer frequency, TF over GST control), the binding signal (SPIB) was 1.22 fold enrichment (6-mer frequency, TF over GST control) and the binding signal (ELK3) was 1.08 fold enrichment (6-mer frequency, TF over GST control). For the same sequence, the binding signal (FEV) was 1.2 fold enrichment (6-mer frequency, TF over GST control), the binding signal (ETV5) was 1.35 fold enrichment (6-mer frequency, TF over GST control) and the binding signal (HSF1) was 1.4 fold enrichment (6-mer frequency, TF over GST control). The binding signal (SPIC) was 1.31 fold enrichment (6-mer frequency, TF over GST control), the binding signal (ELF4) was 1.24 fold enrichment (6-mer frequency, TF over GST control) and the binding signal (ELK4) was 1.36 fold enrichment (6-mer frequency, TF over GST control). The binding signal (ETV2) was 1.36 fold enrichment (6-mer frequency, TF over GST control), the binding signal (ELF3) was 1.44 fold enrichment (6-mer frequency, TF over GST control) and the binding signal (CRX) was 1.62 fold enrichment (6-mer frequency, TF over GST control). For the same sequence, the binding signal (ETV1) was 1.31 fold enrichment (6-mer frequency, TF over GST control).
